# Data published in PubChem BioAssay AID1445 (SRMLSC, 2008).
# Screen size: about 220,000 compounds; about 910 (0.41%) were called active. The list comes from a sample in which actives are over-represented; it also holds similar structures and randomly drawn compounds. Entries with a potency or affinity are not part of this list. A number with no mark means an inactive call.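 Rule for the calls: active = primary inhibition above the hit cutoff, then over 50% inhibition at one or more dose response concentrations (cut at about 23% in these data, passing the limit was not always enough); inconclusive = conflicting primary data, or primary hits not chosen for dose response; inactive = low primary inhibition, or under 50% at every dose.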
# Molecular target: Aminopeptidase N (Plasmodium falciparum (isolate 3D7)) (UniProt O96935)
# Assay: malaria alanyl aminopeptidase activity blockers – biochemical, fluorogenic H-Leu-NHMec substrate, 1536-well (AID 1445);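 note: plate controls were DMSO full reaction for no effect and no enzyme background for full effect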
# Settings: recombinant M1AAP, H-Leu-NHMec fluorogenic kinetic assay; at 30 µM, active compounds read high unless noted
# Aminopeptidase N (Plasmodium falciparum (isolate 3D7)), sequence (O96935 whole entry, looked up): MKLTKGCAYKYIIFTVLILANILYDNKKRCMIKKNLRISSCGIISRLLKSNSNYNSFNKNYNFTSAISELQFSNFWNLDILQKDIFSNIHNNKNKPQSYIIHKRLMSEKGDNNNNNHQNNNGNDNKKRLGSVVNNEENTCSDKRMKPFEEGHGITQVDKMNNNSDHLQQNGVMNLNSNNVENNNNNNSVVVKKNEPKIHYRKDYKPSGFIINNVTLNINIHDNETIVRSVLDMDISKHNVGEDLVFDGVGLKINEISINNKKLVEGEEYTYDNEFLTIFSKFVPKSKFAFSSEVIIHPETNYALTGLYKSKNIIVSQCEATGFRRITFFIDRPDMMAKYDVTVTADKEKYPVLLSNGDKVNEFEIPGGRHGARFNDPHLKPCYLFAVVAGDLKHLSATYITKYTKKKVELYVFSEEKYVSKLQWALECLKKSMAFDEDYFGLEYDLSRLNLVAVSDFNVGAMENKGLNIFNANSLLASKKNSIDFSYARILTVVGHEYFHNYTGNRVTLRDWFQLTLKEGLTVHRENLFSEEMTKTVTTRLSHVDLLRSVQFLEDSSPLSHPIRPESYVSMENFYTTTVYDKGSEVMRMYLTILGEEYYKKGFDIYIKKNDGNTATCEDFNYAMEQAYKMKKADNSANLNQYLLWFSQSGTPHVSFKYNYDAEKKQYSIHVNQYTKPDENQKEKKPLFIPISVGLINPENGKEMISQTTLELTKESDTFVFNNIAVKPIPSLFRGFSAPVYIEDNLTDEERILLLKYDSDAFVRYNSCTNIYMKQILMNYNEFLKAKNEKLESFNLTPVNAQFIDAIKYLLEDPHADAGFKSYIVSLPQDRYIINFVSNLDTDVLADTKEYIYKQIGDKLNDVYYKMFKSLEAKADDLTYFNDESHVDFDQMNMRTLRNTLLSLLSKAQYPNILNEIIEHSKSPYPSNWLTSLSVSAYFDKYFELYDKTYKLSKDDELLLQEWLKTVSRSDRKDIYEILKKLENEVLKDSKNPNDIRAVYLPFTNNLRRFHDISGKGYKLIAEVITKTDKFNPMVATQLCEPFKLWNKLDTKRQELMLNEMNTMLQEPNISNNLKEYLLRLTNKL
row,Compound,inhibition
1,O=C(O)c1ccc(N/N=C/c2ccc(-c3cccc(Cl)c3)o2)cc1,13.1%
2,Cc1cccc(Nc2c(-c3ccc(N4CCOCC4)cc3)nc3ncccn23)c1,1.09%
3,CCCCn1c(NS(=O)(=O)c2ccccc2)c(S(=O)(=O)c2ccc(C)cc2)c2nc3ccccc3nc21,-1.2%
4,CCOc1cc(/C=C2\SC(=O)N(c3ccc(O)cc3)C2=O)ccc1O,15.2%
5,Oc1c(Cl)cc(Cl)c2c1NCCC2,7.06%
6,NS(=O)(=O)c1ccc(CCNC(=O)COC(=O)CCc2ccccc2)cc1,-2%
7,O=C(CSc1nnc(-c2ccc(Cl)cc2)n1Cc1ccco1)Nc1ccc2c(c1)OCCO2,6.61%
8,COc1ccc(NC(=S)NCc2ccccn2)cc1OC,10.7%
9,COc1cccc(Cn2nnc(C(=O)NCc3ccc(F)cc3)c2N)c1,-3.49%
10,COc1ccccc1/C=C/C(=O)NCC(=O)N/N=C/c1cc(Br)ccc1OC,22.4%
11,Cc1cc(C)nc(NS(=O)(=O)c2ccc(N3C(=O)c4ccccc4C3=O)cc2)n1,0.35%
12,O=C(Cc1cccs1)Nn1c(Cc2cccs2)nc2ccccc2c1=O,10.8%
13,Cc1ccc(Cc2cc(C)n[nH]c2=O)cc1,9.53%
14,CS(=O)(=O)N1CCC(C(=O)Nc2ccc(F)cc2F)CC1,-3.46%
15,COc1ccc(CCNC(=O)[C@@H](NC(=O)c2ccccc2F)C(C)C)cc1OC,0.88%
16,COCCNc1cc(C)c(C#N)c2nc3ccccc3n12,-4.32%
17,CCc1cc(=O)oc2cc(C)c(CN3CCCCC3)c(O)c12,13.8%
18,CCOC(=O)NN1C(=O)c2ccccc2NC1(C)C,13.7%
19,Cc1ccc2nc(-c3ccc(SCC(=O)N4CCc5ccccc54)nc3)[nH]c2c1,4.65%
20,Cn1c(C(=O)N2CCCC(C(=O)NCc3ccc4c(c3)OCO4)C2)cc2sccc21 (centres undefined),5.35%

row,Compound,inhibition
1,Cc1c(CCC(=O)O)c(=O)oc2cc3oc4c(c3cc12)CCCC4,8.26%
2,CCC(C)NC(=O)COC(=O)c1csc2c1CCCC2 (centres undefined),7.63%
3,CS(=O)(=O)N(Cc1ccc(C(=O)NC2CCCCC2O)cc1)c1ccccc1 (centres undefined),4.69%
4,CC(=O)Nc1nc(C(=O)O)cs1,-0.08%
5,CC(=O)Nc1c(S(=O)(=O)c2ccccc2)c2nc3ccccc3nc2n1Cc1ccccc1,22.9%
6,[2H]c1c([2H])c([2H])c(-c2nc(N3CCCCCC3)sc2C(=O)c2ccccc2)c([2H])c1[2H],6.9%
7,O=S(=O)(Nc1ncccn1)c1ccc(NS(=O)(=O)c2cc(Cl)ccc2Cl)cc1,30.4%
8,Cc1cnc(NC(=O)CSc2nnc(-c3ccncc3)n2C2CCCCC2)s1,4.18%
9,COc1ccc(/C=C2\SC(=S)N(N3CCOCC3)C2=O)c(OC)c1,1.37%
10,O=C(Nc1nccs1)c1ccc(NC(=O)C2CC=CCC2C(=O)O)cc1 (centres undefined),8.55%
11,Oc1ccc(C2=Nn3c(nnc3-c3ccco3)SC2)cc1O,29.3% (active)
12,COC(=O)CSC1=C(C#N)C(c2ccc(F)cc2)CC(=O)N1 (centres undefined),-0.52%
13,CN(CC(=O)NC1CCCCC1)S(=O)(=O)c1ccc(Cl)cc1,-0.77%
14,C/C=C/c1ccc(OCCCCOc2ccc(OC)cc2)c(OC)c1,-1.18%
15,Cc1nn(-c2ccccc2)c(Cl)c1/C=C1\C(=O)N(C)C(=S)N1C,5.11%
16,CC(C)C(=O)N(c1cc2sc(=O)oc2c2ccccc12)S(=O)(=O)c1cccs1,23.3% (active)
17,CCOc1ccc(C(=O)N[C@H](C(=O)Nc2ccc(OC)c(S(=O)(=O)N3CCOCC3)c2)C(C)C)cc1,2.14%
18,COc1cc2c(cc1OC)CN(C(=O)CSc1nc(C)cc(C)c1C#N)CC2,3.39%
19,CCO/C=C1\C(=O)N(c2ccccc2)C(=O)c2ccccc21,-1.51%
20,CC(C)(C)NC(=O)Cn1nnc(-c2ccc(S(C)(=O)=O)cc2)n1,9.97%

row,Compound,inhibition
1,O=C(Nc1cccc2cccnc12)c1ccc2c(c1)OCCO2,3.45%
2,CCOc1cc(/C=C2\C(=O)N(c3nc(-c4ccc(Br)cc4)cs3)N=C2c2ccccc2)ccc1O,15.7%
3,CC1CN(C(=O)c2cc(S(=O)(=O)N3CCCC3)c(Cl)cc2Cl)CC(C)O1 (centres undefined),-2.85%
4,Cc1ccc(N2CC(C(=O)NCCCn3ccnc3)CC2=O)cc1 (centres undefined),-4.35%
5,Cc1nn(-c2ccccc2)c(N)c1C1(O)C(=O)N(C)c2ccccc21 (centres undefined),1.69%
6,O=c1cc(C23CC4CC(CC(C4)C2)C3)[nH][nH]1,-6.62%
7,O=c1[nH]c(SCc2ccccc2Cl)nc2c1CCC2,-1.92%
8,CCc1cccc(CC)c1NC(=O)COC(=O)c1ccc(F)c(S(=O)(=O)N(CC)CC)c1,3.7%
9,Cc1ccc(CSc2nc3sc(C)c(C)c3c(=O)n2Cc2ccco2)cc1,9.77%
10,CCc1cc2c(CN3CCN(CCO)CC3)cc(=O)oc2cc1O,11.5%
11,Nc1ccc2nc(-c3ccc(Cl)cc3)[nH]c2c1,14%
12,COc1ccc(OC)c2sc(NC(=O)c3ccc(S(=O)(=O)N4CCOCC4)cc3)nc12,-1.73%
13,COc1ccc(CC(=O)n2[nH]c(=O)cc(C)c2=O)cc1OC,8.27%
14,CC(C)CNC(=O)C(=O)NN=C1CCCCCC1,2.51%
15,COCCCNC(=O)c1cccc(OC)c1OC,3.12%
16,O=C(NCc1ccc2c(c1)OCO2)C1CCCN1C(=O)Nc1ccc(F)cc1 (centres undefined),11.2%
17,O=c1c(-c2nc3ccccc3s2)cccn1Cc1ccc(Cl)cc1,2.06%
18,Cc1ccc(-n2c(P(C)(=O)O)nc3ccccc32)cc1,-0.56%
19,COc1ccc(/C=C/C(=O)NC(=S)Nc2ccc(N3CCN(C(C)=O)CC3)cc2)cc1,6.43%
